# Data reported in ChEMBL document CHEMBL1157539, “Thousands of chemical starting points for antimalarial lead identification” (Nature, 2010).
# Assays:
# Type in all cases: functional
# [1] = tested on: Plasmodium falciparum; test: GSK_TCMDC: Inhibition of Plasmodium falciparum 3D7 in whole red blood cells, using parasite LDH activity as an index of growth. Test compounds present at 2uM
# [2] = tested on: Plasmodium falciparum; test: GSK_TCMDC: Inhibition of Plasmodium falciparum Dd2 in whole red blood cells, using parasite LDH activity as an index of growth. Test compounds present at 2uM
# [3] = tested on: HepG2; test: GSK_TCMDC: Percent inhibition of human HepG2 cell line. Test compounds present at 10uM.
Compound,Inhibition [1],Inhibition [2],Inhibition [3]
CCN(CCNS(C)(=O)=O)c1ccc(N)c(C)c1.O.O=S(=O)(O)O,91%,11%,0%
Cc1noc(C)c1-c1ccc2c(Nc3ccccc3C(C)(C)C)c(C(=O)NCc3ccccc3)cnc2c1.Cl,99%,89%,20%
O=S(=O)(Nc1cccc(CCN2CCC(N3CCCCC3)CC2)c1)c1ccc(-c2ccccc2)cc1,100%,49%,76%
CCC[C@@H]([C@@H](Cc1ccc(C)s1)C(=O)N[C@@H](CNC(C)=O)C(=O)Nc1nccs1)N(O)C=O,97%,96%,0%
CCCC[C@@H](C(=O)NCCc1ccc(Cl)cc1)N1C(=O)CCC1C(=O)Nc1ccc(Cl)c(Cl)c1 (some centres undefined),95%,2%,4%
COc1ccc(Cc2c(Cl)nc3nc(N)nc(N)c3c2C)c(OC)c1OC,98%,0%,–
N#Cc1ccnc(-c2ccc(CNC3CCN(CC4Cn5c(=O)ccc6ccc(F)c4c65)CC3)cc2)c1.O=C(O)C(F)(F)F (centres undefined),88%,41%,24%
CC(C)NCc1ccc(-c2ccc(-c3nc4cc(F)ccc4[nH]3)cc2)cc1.O=C(O)C(F)(F)F,100%,100%,14%
COc1ccc(C)c(Nc2ccnc(Nc3ccc(-c4cnc[nH]4)cc3)n2)c1.Cl,97%,6%,40%
CCn1c(-c2nonc2N)nc2c(-c3cccc(NC(=O)Nc4cccc(C(F)(F)F)c4)c3)ncc(OCCCN)c21.O=C(O)C(F)(F)F,95%,70%,21%
O=C(NC1CC1)c1cnc(N2CCC(OCc3ccccc3)CC2)c(Cl)c1.O=C(O)C(F)(F)F,90%,71%,0%
CCn1cc2c3c(cc(C(=O)N[C@@H](Cc4ccccc4)[C@H](O)CNCc4cccc(OC)c4)cc31)N(C)S(=O)(=O)CC2,99%,97%,0%
CCCC(CCC)n1ccc2c3c(N)nc(N)nc3ccc21.Cl,98%,97%,66%
CN(C)c1ccc(-c2csc(C(=O)NCC3CCN(Cc4cccc(C(F)(F)F)c4)C3)c2)cc1.O=C(O)C(F)(F)F (centres undefined),97%,58%,15%
CC(C)c1ccc(NC(=O)c2ccc(C(=O)NC3CCN(CC4CCCCC4)C3)cc2)cc1.O=C(O)C(F)(F)F (centres undefined),93%,26%,35%
COc1ccc(NC(=O)N2CCc3ccc(OCCN(C(C)C)C(C)C)cc32)cc1C(F)(F)F.O=C(O)C(F)(F)F,90%,6%,0%
Cc1nc(C)c(-c2ccc(Sc3ccc(Cl)cc3)cc2)c(O)c1Br,98%,97%,–
O=C(Nc1ccc(C(F)(F)F)cc1)NC1CCN(c2ccnc3ccccc23)C1.O=C(O)C(F)(F)F (centres undefined),100%,89%,13%
CC(C(=O)Nc1ccc(Br)cc1Br)N1CCN(C(=O)c2ccco2)CC1 (centres undefined),91%,84%,3%
Cc1ccc(C2(C)CC(C)(C)N(C(=O)COc3ccc4ccccc4c3)c3ccccc32)cc1 (centres undefined),100%,98%,0%
CN1CCN(CCCNc2ncc3c(-c4ccc(NC(=O)Nc5cc(C(F)(F)F)ccc5F)c(F)c4)nn(C)c3n2)CC1.O=C(O)C(F)(F)F,98%,94%,100%
COc1cccc(NC(=O)c2ccc(NCCCN3CC(C)CC(C)C3)c([N+](=O)[O-])c2)c1 (centres undefined),100%,68%,14%
COc1ccc(NC(=O)[C@H](Cc2ccccc2)Nc2cc(C)nc(NCCc3ccccc3)n2)cc1.O=C(O)C(F)(F)F,98%,83%,6%
Cl.O=c1cc(NCCCNC2CCOc3c(Cl)cc(Cl)cc32)[nH]c2ccccc12 (centres undefined),100%,88%,0%
Nc1nc(N)c2cc(CNc3ccc(Cl)c(Cl)c3)ccc2n1,93%,55%,62%
CC(C)C(=O)NC(c1ccc(Cl)cc1)c1ccc2cccnc2c1O (centres undefined),91%,70%,53%
CC(C)c1ccc(CN2CCCCC(NC(=O)c3cc(-c4ccccc4Cl)cs3)C2)cc1.O=C(O)C(F)(F)F (centres undefined),100%,64%,8%
